In the library only some 9% were active in any assay of this set; here they are far more common.
ALDH1A1 inh: ALDH1A1 (human) enzyme inhibition. Potency, µM (top dose mostly 75.3 µM), inactives show at the highest dose activity, negative = inhibition, hits mostly inhibitors. actives 7.3% (n = 220,000). AID 1030. Purified ALDH1A1, NADH fluorescence, propionaldehyde substrate; active = well fitted inhibition curve with a large enough effect, not every such curve was filed as active; inconclusive = small, poorly fitted or top-dose-only effect, or another doubt; inactive = no such curve, though single readings can be large or run the other way;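 note: plate controls were no enzyme wells and a reference inhibitor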
HTT aggregate: reduces HttQ103-GFP aggregates in PC12 cells; actives 1.1% (n = 220,000); Potency, µM (top dose mostly 46.1 µM), without a hit: at the highest dose activity change, negative = inhibition, usual class: inhibitors; PC12 HttQ103-GFP aggregates, Acumen cytometry, 40 h; note: % is set by controls: 0 for no effect and ±100 for the full control effect; nearly all actives have a fitted effect of over 60% in size
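Compounds (qHTS titration) were added to PC12 cells expressing an ecdysone-driven HTT exon 1 Q103–GFP fusion after induction with 100 nM tebufenozide. Aggregate formation was measured as GFP objects in cell lysates.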
KinaseGlo FLuc: counter-screen: inhibitors of Kinase-Glo firefly luciferase; actives 0.28% (n = 200,000); Potency, µM (series often up to 38.3 µM), for inactives: at the top dose activity change, negative = inhibition, hits mostly inhibitors; Kinase-Glo luciferase, ATP luminescence, 8 min; AID 1379; note: % is set by controls: 0 for no effect and ±100 for the full control effect; nearly all actives have a fitted effect of over 60% in size
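Substrate mix (final 50 mM imidazole pH 7.2, 50 mM KCl, 7 mM MgCl2, 10 uM ATP, 0.01% Tween 20, 0.05% BSA) plus pin-tool compound, then Kinase-Glo detection mix; 8 min ambient, luminescence read.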
HPGD inh: blocks human HPGD enzyme activity. P15428. purified HPGD, NADH fluorescence kinetic, PGE2 substrate. Potency, µM, inactives show top-dose activity change, negative = inhibition, most hits filed as inhibitors. actives 4.3% (n = 150,000). AID 894; active = well fitted inhibition curve with a large enough effect, not every such curve was filed as active; inconclusive = small, poorly fitted or top-dose-only effect, or another doubt; inactive = no such curve, though single readings can be large or run the other way; note: % is set by controls: 0 for no effect and ±100 for the full control effect
Target sequence (P15428 whole entry, looked up): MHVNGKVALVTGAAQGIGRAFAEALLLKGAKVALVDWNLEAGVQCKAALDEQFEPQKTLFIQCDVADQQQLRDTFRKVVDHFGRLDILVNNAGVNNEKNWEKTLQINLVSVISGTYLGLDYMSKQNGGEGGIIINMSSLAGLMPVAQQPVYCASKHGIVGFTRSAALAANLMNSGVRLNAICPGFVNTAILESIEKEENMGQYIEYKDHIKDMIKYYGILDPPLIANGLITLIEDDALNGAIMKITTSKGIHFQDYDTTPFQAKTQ
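NADH formation kinetics: reaction with 30 uM PGE2 and 1 mM NAD+ (final), 20 nM enzyme, Tris-HCl pH 8 with Tween 20, after 15 min compound preincubation at room temperature. Fluorescence change, last versus first of five reads.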
HTT ATP protect: cytoprotection in Huntington HTT-Q103 PC12 cell model | PC12 HTT-Q103 induced, cytoprotection, ATP luminescence, 40 h | Potency, µM (highest dose often 56.4 µM), for the others: cytoprotection (ATP increase), most hits filed as activators | actives 0.14% (n = 230,000) | AID 1471; note: % of control where 0% means no effect; nearly all actives have a fitted effect of over 45% in size
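Quantitative HTS on tebufenozide-induced (100 nM) PC12 cells expressing HTTQ103 exon 1–GFP; compounds tested as a concentration series; survival measured via cellular ATP.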
Lamin A splicing: modulators of lamin A splicing; HeLa LMNA splicing GFP/RFP minigene ratio, 48 h; Potency, µM (series often up to 46.1 µM), for inactives: at the top dose ratio change, negative = inhibition, actives largely listed as inhibitors; actives 0.01% (n = 200,000); AID 1487; active = well fitted inhibition curve with a large enough effect in the signal ratio, with a control signal flat, not every such curve was filed as active; inconclusive = small, poorly fitted or top-dose-only effect, or effect the other way, or a change in a side signal; the % refers to the signal ratio; note: % is set by controls: 0 for no effect and ±100 for the full control effect
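Read-out is the ratio of GFP to DsRed2 object intensity, acquired by 488 nm laser-scanning cytometry on HeLa lamin A-EGFP minigene reporter cells. Compound incubation 48 hrs at 37 °C in Opti-MEM with 2% FBS; DMSO 0.5% final.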
An asterisk follows results filed as active; ? = inconclusive; / = no result given; [ ] = another dose, or the depositor's remark. Unless noted, calls come from the whole dose curve; as a rule, active = well fitted curve in the direction sought with a large enough effect; inconclusive = small, poorly fitted or top-dose-only effect, or another doubt; inactive = no such curve, though single readings can be large; an effect the other way counts as inactive or inconclusive. Potency is the fitted concentration of half-maximal effect.

SMILES	ALDH1A1 inh	HTT aggregate	KinaseGlo FLuc	HPGD inh	HTT ATP protect	Lamin A splicing
Cc1[nH]c(-c2ccc3c(c2)OCO3)nc1C(=O)O	?	7%	11µM*	?	-42%	6%
CC(C)CC1=NN2C(=N)/C(=C\c3coc4ccccc4c3=O)C(=O)N=C2S1	11µM*	31%	0%	/	-43%	/
Nc1cccc2c1C(=O)N(C(=O)/C=C/c1cccc(Br)c1)C2=O	?	0%[9.22 µM]	/	/	12%[10 µM]	/
CC1(C)Cc2c(C#N)c(NCc3ccco3)nc(-c3ccco3)c2CO1	?	1µM*	0%	?	-24%[10 µM]	25%
O=C(CNC(=S)N(Cc1ccccc1F)C1CCCCC1)NC1CC1	13µM*	19%	-5%	-6%	-8%[10 µM]	4%
CC1(C)CC(N=C2C([N+](=O)[O-])=CC=C3C2=NC2(CCCCC2)N3O)CC(C)(C)N1	/	3%[9.22 µM]	/	/	5%[10 µM]	/
CC(Nc1nc2ncn(Cc3ccccc3)c2c(=O)[nH]1)C(=O)O (configuration not stated)	1%	8%	1%	28µM*	-37%	6%
Cc1ccc(NC(=O)c2cn(CCC#N)nc2-c2cccs2)c([N+](=O)[O-])c1	?	-2%	1%	-23%	-4%[10 µM]	-11%
O=C(CCl)Nc1cccc(S(=O)(=O)N2CCCCCC2)c1	0.71µM*	10µM*	/	/	31%[10 µM]	?
CC1=NOC(=O)/C1=C\c1ccc(-c2ccc(Br)cc2C(=O)O)o1	?	3%	/	/	-31%	/
O=C(Nc1cccn(Cc2c(F)cccc2Cl)c1=O)NC1CCCCC1	25µM*	-1%[9.22 µM]	-2%	/	-39%[10 µM]	/
CCCCSc1nnc([C@H](C)NC(=O)OC(C)(C)C)o1	22µM*	1%	1%	-30%	1%[10 µM]	4%
COc1ccc2c(c1)c1nnc(SCC(=O)N3C(C)CCCC3C)nc1n2C (configuration not stated)	?	-12%	5%	11µM*	-19%[10 µM]	-21%
N#CCC(CNc1ncc(C(F)(F)F)cc1Cl)OC(=O)c1cccc(C(F)(F)F)c1 (configuration not stated)	-10%	-11%	5%	?	-8%[10 µM]	-10%
CC(=O)Nc1ccccc1NC(=O)c1ccc(C)cc1C	14%	-2%	0%	/	14%[10 µM]	-13%[46 µM]
CC1Cc2nc(SCC(=O)NC3CCCCC3)n(C)c(=O)c2S1 (configuration not stated)	-102%	16%	-4%	40µM*	6%[1.9 µM]	20%
O=C(Nc1ccc2c(c1)CCC2)C1CCN(c2ncccn2)CC1	?	-5%	-5%	-20%	5%[10 µM]	?
COC(=O)CN1C(=S)N(c2ccc(OC)cc2)C(=O)C1CC(=O)Nc1ccc(F)cc1 (configuration not stated)	?	0%	0%	/	?	10%[46 µM]
Cc1cccc(/C=N\NC(=O)c2csnn2)c1	-52%	-11%	?	3.2µM*	-17%	1%[0.0737 µM]
CC(C)(N)CO[C@H]1C[C@H]2CC[C@@]1(C)C2(C)C	4%[13.5 µM]	/	-1%[7.66 µM]	-7%	-9%[10 µM]	/
CC1=C(C(=O)Nc2cccnc2)C(c2ccncc2)n2nnnc2N1 (configuration not stated)	-5%	9%	1%	-12%	-8%	14%
CCN(CC)S(=O)(=O)c1ccc(C(=O)NCc2n[nH]c(=S)n2Cc2ccccc2)cc1	2.5µM*	0%	-5%	-10%	3%	7%
O=C(NCc1cccnc1)c1cccnc1-c1nc2ccccc2s1	20µM*	-4%	18%	-18%	-10%	-4%
CSc1ncccc1C(=O)NCc1ccc(C)cc1	1%	-12%	1%	14µM*	0%[10 µM]	6%
c1ccc2c(N3CCOCC3)nc(-c3ccncc3)nc2c1	-5%	?	1%	-6%	-26%[10 µM]	?
c1ccc(CCc2nc3ccccc3[nH]2)cc1	4%	-19%[9.22 µM]	-15%	/	-12%[10 µM]	?
